Rows were chosen to be rich in hits. Some 2.4% of all compounds tested hit in one or more screens of this group.
CHRM1 agonist: human M1 muscarinic receptor agonism | P11229 | CHO-K1 hM1, Fluo-8 calcium fluorescence, agonist mode; 0% DMSO, 100% acetylcholine EC100 | activation, % at 3 µM | 360,000 compounds, 0.33% hits;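 active = activation above the run's mean compound activation plus 3 SD, cut at about 16% in these data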;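 note: peak over basal fluorescence ratio within a 140 s kinetic read after compound addition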
Target sequence (P11229 whole entry, looked up): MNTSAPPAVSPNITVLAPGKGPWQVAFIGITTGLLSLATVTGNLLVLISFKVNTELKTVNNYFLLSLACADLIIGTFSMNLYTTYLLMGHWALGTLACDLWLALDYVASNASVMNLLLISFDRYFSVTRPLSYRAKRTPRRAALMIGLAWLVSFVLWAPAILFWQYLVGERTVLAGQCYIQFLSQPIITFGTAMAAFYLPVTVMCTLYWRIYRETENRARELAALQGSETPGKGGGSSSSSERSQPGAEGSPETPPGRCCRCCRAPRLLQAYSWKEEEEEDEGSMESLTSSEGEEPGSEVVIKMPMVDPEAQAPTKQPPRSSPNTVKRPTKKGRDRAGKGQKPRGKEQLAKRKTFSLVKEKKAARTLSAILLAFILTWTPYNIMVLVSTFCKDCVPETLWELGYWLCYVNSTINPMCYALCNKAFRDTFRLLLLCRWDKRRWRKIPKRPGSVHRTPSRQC
M1 PAM parental: nonselective activator or artifact in parental CHO-K1 calcium assay; 360,000 compounds, 0.02% hits; ATP EC20, Fluo-8 calcium fluorescence; 0% at ATP EC20, 100% at ATP max; activation, % at 3 µM;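 active = activation above the run cutoff, the mean activation of all test compounds plus 3 SD, cut at about 40% in these data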;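 note: peak over basal fluorescence ratio in a 140 s read after ATP addition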
CHO-K1 Ca antag: nonselective inhibitor or artifact in parental CHO-K1 cells | 360,000 compounds, 0.6% hits | inhibition, % at 3 µM | ATP-induced calcium, Fluo-8 fluorescence;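 active = inhibition above a per-plate cutoff, the plate's mean sample inhibition plus 3 SD, cut at about 24% in these data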;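 note: 0% = DMSO plus EC80 ATP and 100% = DMSO alone without ATP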
CHO-K1 Ca ag: nonselective activator or artifact in parental CHO-K1 cells; Fluo-8 calcium fluorescence; scaled to maximal ATP response, vehicle zero; activation, % at 3 µM; 360,000 compounds, 0.48% hits; AID 602248; in the data active = activation above about 15%;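 note: untransfected CHO-K1 host cells lacking M1 receptor as counterscreen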
CHRM1 PAM: human CHRM1 positive allosteric modulation; AID 588819; CHO-K1 hM1, Fluo-8 calcium fluorescence, ACh EC20; 0% = ACh EC20, 100% = maximal ACh; activation, % at 3 µM; 360,000 compounds, 0.088% hits; P11229; in the data active = activation above about 19%, passing the limit was not always enough
M1 antag: antagonists of human M1 muscarinic receptor. P11229. CHO-K1 hM1, Fluo-8 calcium fluorescence, ACh EC80 antagonist. inhibition, % at 3 µM. 360,000 compounds, 1.3% hits. AID 588852;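 active = percent inhibition above its own plate's cutoff, namely the mean of that plate's compound wells plus 3 SD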;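 note: peak over basal fluorescence ratio during 140 s after agonist addition; 0% = ACh EC80 plus DMSO and 100% = DMSO alone without agonist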
The depositor's hits bear a star.

SMILES	CHRM1 agonist	M1 PAM parental	CHO-K1 Ca antag	CHO-K1 Ca ag	CHRM1 PAM	M1 antag
CC(C)(C)c1cc2cccnc2n1Cc1cccc(Cl)c1	-5	0	-8	0	-12	31*
O=C(Nc1cccc(S(=O)(=O)N2CCCCC2)c1)c1ccc2c(=O)n3c(nc2c1)CCCCC3	1	8	-6	10	-25	43*
O=C(O)c1cc(Br)ccc1NS(=O)(=O)c1cccc2nsnc12	0	-25	27*	-1	-1	11
O=C(CCn1c(=O)c2sccc2n(CC(=O)OCc2ccccc2)c1=O)NCc1ccco1	-6	7	2	6	-7	17
O=C1CSC2(C(=O)N3CCCc4cccc2c43)N1c1cccc(C(F)(F)F)c1 (stereo not drawn)	-8	12	-8	0	-22	89*
Cc1cccc(C)c1C(=NCCN(C)C)c1ccccc1	-6	25	-14	1	-24	75*
O=[N+]([O-])c1cccc(COc2ccc(CN3CCCC3)cc2)c1	-8	13	-12	2	-30	59*
CN(Cc1nccs1)C(=O)c1ccc2nc(Cc3ccccc3F)oc2c1	-1	-17	-6	1	5	-1
Cc1noc(C)c1CCC(=O)NC1CCCN(Cc2ccc(Cl)cc2)C1 (stereo not drawn)	-8	-30	15	-1	-16	36*
O=C(COC(=O)C12CC3CC(CC(Br)(C3)C1)C2)N1CCOCC1	-9	12	12	17*	8	1
O=C(CCCC(=O)NNC(=O)Nc1ccccc1)NNC(=O)Nc1ccccc1	-2	-18	28*	0	-8	10
Cc1ccc(-c2c(C(=O)N/N=C/c3cccs3)nnn2-c2nonc2N)cc1	18*	24	-15	13	21	-21
Cc1ccccc1Nc1ccc([N+](=O)[O-])cn1	-4	-12	15	1	11	-7
CCCCC(=O)NC(=S)Nc1c(C)cc(Br)cc1C	-9	-10	5	1	-8	-1
O=C(c1cccc(Cl)c1)N1CCN(Cc2ccncc2)CC1	-4	-9	25*	0	-1	4
COC(=O)c1ccc(OC(=O)c2ccc(OC)c(OC)c2)c(OC)c1	-3	9	-3	1	2	-2
O=c1nc(-c2ccccc2)c2cc(SC(F)F)ccc2[nH]1	-2	7	0	1	28*	-3
CC1CCCN(C(=O)c2ccc(NC(=O)CC3SC(N4CCCC4)=NC3=O)cc2)C1 (stereo not drawn)	-2	-10	-2	0	4	-9
Cc1cc(C)c2c(=O)n(CC(=O)Nc3ccc(Br)c(C)c3)sc2n1	0	1	-1	1	7	-5
CCC1(c2ccccc2)NC(=O)N(CC(=O)Nc2cc(S(=O)(=O)N3CCCCCC3)ccc2OC)C1=O (stereo not drawn)	0	0	21	9	-6	32*
CN(C)CCCNC(=O)C[C@H]1C[C@H](C(=O)N2CCOCC2)[C@@]2(C)c3[nH]c4cc(-c5ccco5)ccc4c3CCN2C1=O	-5	19	-9	1	12	-7
CNc1cncc(-c2ccc(OC)c(OC)c2)n1	-5	5	-3	0	6	-10
CC(C)Oc1ccc(C2C(C#N)=C(N)Oc3c2oc(CO)cc3=O)cc1 (stereo not drawn)	-4	19	2	15*	7	-1
CCC(=O)NC(=S)NNC(=O)c1ccc(OC)cc1	-4	-3	-12	0	-1	0
COc1ccc(/C=N/Nc2nc(-c3cccnc3)nc3ccccc23)cc1OC	0	1	2	5	-16	26
CCOC(=O)C1=C(C)N(c2ccccc2)C(=O)NC1c1cccc([N+](=O)[O-])c1 (stereo not drawn)	-9	6	0	0	-23	68*
CCOC(=O)c1ccc(NC(=S)NC2CC(C)(C)NC(C)(C)C2)cc1	42*	21	-12	0	-16	3
Cc1cc(C)nc(NN2C(=O)/C(=C/c3ccccc3)SC2=S)n1	-5	-7	4	0	1	4
